# Measurements published in PubChem BioAssay.
# The source made the active and inactive calls. Unless noted, how the calls were made is not given here.
# Key:
# [1] = compound effects on lung adenocarcinoma cell viability – A549, calcein-AM fluorescence, 48 h, basal, profiling panel (AID 1162); conditions: higher = more signal; further: test concentration not given here
# [2] = compound effects on differentiated 3T3-L1 adipocyte viability – cell-based, 3T3-L1 adipocytes, calcein-AM fluorescence, 48 h, basal, profiling panel (AID 1163); conditions: 3T3-L1 adipocytes viability, higher = more signal; further: test concentration not given here
# [3] = compound effects on hepatocellular carcinoma cell viability – HepG2, calcein-AM fluorescence, 48 h, basal, profiling panel (AID 1164); conditions: higher = more signal; further: test concentration not given here
# [4] = compound effects on multiple myeloma cell viability – MM1S, calcein-AM fluorescence, 48 h, basal, profiling panel (AID 1165); conditions: higher = more signal; further: test concentration not given here
# [5] = calcein-AM signal in unstimulated myeloma cells – cell-based, calcein-AM fluorescence, 48 h, PK04 Diversity Set, profiling panel (AID 1166); conditions: RPMI8226 myeloma viability, higher = more signal;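 further: cells grown under basal conditions without added stimulus; test concentration not given here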
# [6] = JC-1 mitochondrial signal, unstimulated HepG2 cells – cell-based, JC-1 fluorescence, 24 h, 100 nL compound, profiling panel (AID 1167); conditions: HepG2 mitochondrial potential, higher = more signal; further: test concentration not given here
# [7] = JC-1 mitochondrial signal, unstimulated adipocytes – cell-based, JC-1 fluorescence, 3T3-L1 adipocytes, 24 h, 100 nL compound, profiling panel (AID 1168); conditions: JC-1 mitochondrial fluorescence, higher = more signal, called active from +8 up or from −8 down; further: test concentration not given here
# [8] = JC-1 mitochondrial signal, unstimulated myeloma cells – cell-based, JC-1 fluorescence, RPMI8226, 24 h, 100 nL compound, profiling panel (AID 1169); conditions: JC-1 mitochondrial potential fluorescence, higher = more signal; further: test concentration not given here
# [9] = JC-1 mitochondrial signal, unstimulated MM1S myeloma – cell-based, JC-1 fluorescence, 24 h, 100 nL compound, profiling panel (AID 1170); conditions: MM1S mitochondrial potential, higher = more signal; further: test concentration not given here
# [10] = resazurin metabolic signal in A549 cells – cell-based, resazurin fluorescence, 24 h, PK04 Diversity Set, profiling panel (AID 1171); conditions: A549 viability, higher = more signal, called active from +8 up or from −8 down; further: test concentration not given here
# [11] = resazurin metabolic signal in HepG2 cells – cell-based, resazurin fluorescence, 24 h, PK04 Diversity Set, profiling panel (AID 1172); conditions: HepG2 viability, higher = more signal; further: test concentration not given here
# [12] = budding yeast growth changes without added modifier – OD600, strain BY4716, 24 h, basal condition, primary screen (AID 1173); conditions: S. cerevisiae BY4716 growth, OD600, 24 h; higher = more signal, called active from +8 up or from −8 down
# [13] = viability profiling in MM1S myeloma cells – cell-based, resazurin fluorescence, basal, 24 h, PK04 Diversity Set, profiling panel (AID 1174); conditions: higher = more signal, called active from +8 up or from −8 down; further: test concentration not given here
# [14] = molecular target: Dihydroorotate dehydrogenase (quinone), mitochondrial (Plasmodium falciparum (isolate 3D7)) (UniProt Q08210); experiment: inhibition of P. falciparum DHODH – biochemical, C-terminal His tag, absorbance 600 nm, primary screen (AID 1175); conditions: PfDHODH enzyme, DCIP absorbance 600 nm; higher = more signal, called active from +8 up or from −8 down;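 further: recombinant parasite enzyme with a five histidine tag at its C terminus; test concentration not given here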
# [15] = inhibition of PAO1 biofilm formation – strain PAO1, LB-PBS medium, absorbance 600 nm, primary screen (AID 1176); further: test concentration not given here; conditions: P. aeruginosa PAO1 growth/biofilm, A600, 12 h; higher = more signal
# [16] = growth modulation of vineyard yeast isolate – strain RM11-1a, OD600, basal, 24 h, primary screen (AID 1177);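 further: cultures grown under basal conditions with no added stressor; test concentration not given here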; conditions: S. cerevisiae RM11-1a growth, OD600, 24 h; higher = more signal, called active from +8 up or from −8 down
# [17] = growth of efflux-deficient E. coli DRC39 – strain DRC39, OD650, 24 h, E. coli filamentation inducers, primary screen (AID 1178);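 further: growth measured as culture turbidity by optical density at 650 nm; test concentration not given here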; conditions: E. coli DRC39 acrAB, higher = more signal, called active from +8 up or from −8 down
# [18] = growth of efflux-deficient E. coli DRC39 – strain DRC39, OD650, 48 h, E. coli filamentation inducers, primary screen (AID 1179);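 further: screen aims at cell division blockers that make cells filament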; conditions: E. coli DRC39 delta-acrAB growth, higher = more signal, called active from +8 up or from −8 down
# [19] = viability profiling in RPMI8226 myeloma cells – cell-based, resazurin fluorescence, basal, 24 h, PK04 Diversity Set, profiling panel (AID 1180); conditions: higher = more signal;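 further: RPMI8826 multiple myeloma cell line at 5000 cells per well; test concentration not given here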
# [20] = molecular target: E3 ubiquitin-protein ligase XIAP (Homo sapiens) (UniProt P98170); experiment: small molecules binding XIAP protein – biophysical, small-molecule microarray, fluorescence 635 nm, primary screen (AID 1181); conditions: higher = more signal;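 further: score merges 667 nm emission and signal to noise over triplicate slides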
# Sequence of E3 ubiquitin-protein ligase XIAP (Homo sapiens) (P98170 whole entry, looked up): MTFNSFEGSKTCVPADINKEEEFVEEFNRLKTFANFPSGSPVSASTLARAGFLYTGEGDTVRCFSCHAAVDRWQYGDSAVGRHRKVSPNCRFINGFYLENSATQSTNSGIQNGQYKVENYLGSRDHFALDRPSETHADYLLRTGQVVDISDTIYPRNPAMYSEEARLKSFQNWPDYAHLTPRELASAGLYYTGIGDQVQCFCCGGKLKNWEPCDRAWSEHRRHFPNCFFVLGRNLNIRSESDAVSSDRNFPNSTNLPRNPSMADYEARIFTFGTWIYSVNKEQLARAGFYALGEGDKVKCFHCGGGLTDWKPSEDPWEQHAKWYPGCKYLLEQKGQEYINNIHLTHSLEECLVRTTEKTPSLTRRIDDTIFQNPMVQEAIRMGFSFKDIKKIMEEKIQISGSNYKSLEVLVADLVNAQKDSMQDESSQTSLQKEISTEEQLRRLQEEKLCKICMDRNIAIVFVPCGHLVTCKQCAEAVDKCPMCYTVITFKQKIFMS
# Sequence of Dihydroorotate dehydrogenase (quinone), mitochondrial (Plasmodium falciparum (isolate 3D7)) (Q08210 whole entry, looked up): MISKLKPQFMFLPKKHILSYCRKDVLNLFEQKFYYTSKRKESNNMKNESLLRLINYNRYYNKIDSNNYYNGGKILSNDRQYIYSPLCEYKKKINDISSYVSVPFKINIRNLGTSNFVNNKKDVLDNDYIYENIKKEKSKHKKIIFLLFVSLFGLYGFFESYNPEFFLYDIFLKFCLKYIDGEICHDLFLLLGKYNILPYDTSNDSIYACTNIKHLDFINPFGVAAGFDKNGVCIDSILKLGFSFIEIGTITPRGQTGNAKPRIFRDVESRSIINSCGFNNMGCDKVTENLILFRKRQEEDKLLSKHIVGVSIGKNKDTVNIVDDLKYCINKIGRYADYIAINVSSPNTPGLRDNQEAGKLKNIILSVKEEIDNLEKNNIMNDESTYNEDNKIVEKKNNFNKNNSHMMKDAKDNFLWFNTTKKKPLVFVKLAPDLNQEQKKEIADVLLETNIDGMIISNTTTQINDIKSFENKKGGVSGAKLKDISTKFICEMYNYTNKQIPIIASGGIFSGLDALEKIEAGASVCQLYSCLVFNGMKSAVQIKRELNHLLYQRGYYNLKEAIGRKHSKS
SMILES,z-score [1],z-score [2],z-score [3],z-score [4],z-score [5],z-score [6],z-score [7],z-score [8],z-score [9],z-score [10],z-score [11],z-score [12],z-score [13],composite z-score [14],z-score [15],z-score [16],z-score [17],z-score [18],z-score [19],composite z-score [20]
COc1cc(CO)cc(I)c1O[C@H]1C=C(C(=O)NCCO)C[C@@H](NC2CCCCCC2)[C@@H]1O,-0.226,-0.174,0.806,-3.23,-0.334,1.09,0.426 (inactive),-0.441,-3.21,0.406 (inactive),0.371,-4.02 (inactive),0.115 (inactive),1.11 (inactive),-0.896 (inactive),0.77 (inactive),0.901 (inactive),0.12 (inactive),0.215,-0.11
O=C1O[C@@H](c2ccccc2)[C@@H](c2ccccc2)N2[C@@H](c3ccc(OCCO)cc3)[C@]3(C(=O)Nc4ccc(C#CCCO)cc43)[C@@H](C(=O)O)[C@H]12,1.35,-0.997,0.831,0.942,0.926,-0.498,-0.382 (inactive),0.284,-0.811,-0.384 (inactive),-0.0464,-0.718 (inactive),0.314 (inactive),-1.25 (inactive),0.185 (inactive),0.575 (inactive),0.932 (inactive),0.91 (inactive),0.104,0.104
CN(C)c1ccc(C(O)C2C=CC3C(=O)N(Cc4ccccc4)C(=O)C3N2n2cnnc2)cc1 (stereo not given),0.566,-0.179,2.13,0.0017,1.4,0.0219,0.522 (inactive),-0.203,1.23,-1.04 (inactive),-0.659,-0.116 (inactive),-0.253 (inactive),-0.536 (inactive),1.77 (inactive),-0.794 (inactive),0.0571 (inactive),0.694 (inactive),-0.268,0.0968
C[C@@H]1NC(=O)C([C@@H](C)OCc2ccccc2)NC(=O)[C@@]23C(=O)N[C@@H](Cc4ccccc4)C2[C@H](C)[C@@]2(C)O[C@H]2C3/C=C/C/C=C\CNC1=O (stereo not given in full),-0.405,0.387,-0.448,-0.129,-1.1,-0.121,0.782 (inactive),0.514,0.186,-0.0746 (inactive),-0.847,-0.399 (inactive),0.026 (inactive),-0.0288 (inactive),0.625 (inactive),0.533 (inactive),-0.602 (inactive),-0.426 (inactive),-0.104,-0.291
COc1ccc([Si](C)(C)[C@H]2[C@H](CC(=O)N3Cc4ccccc4C[C@H]3CO)O[C@@]3(C(=O)N(C)c4c(Br)cc(C)cc43)[C@@H]2C)cc1,-2.66,0.231,-4.66,-2.71,-4.36,-2.2,0.0243 (inactive),-1.12,-2.31,-2.92 (inactive),-4.15,0.915 (inactive),-6.33 (inactive),0.973 (inactive),1.72 (inactive),3.17 (inactive),-0.652 (inactive),-0.984 (inactive),-6.22,-0.134
COc1ccc(C(=O)Nc2ccc3c(c2)[C@@]2(O[C@H](CCO)[C@@H]([Si](C)(C)c4ccc(OC)cc4)[C@@H]2C)C(=O)N3Cc2ccccc2)cc1,-1.68,1.38,-3.6,-2.72,-4.3,-1.9,1.59 (inactive),-1.04,-2.2,-2.72 (inactive),-2.52,-1.96 (inactive),-8.32 (active),-0.687 (inactive),0.249 (inactive),2.7 (inactive),-0.59 (inactive),-0.927 (inactive),-5.58,-0.131
CC(C)(C)N1CC=CC23O[C@@H]4C=CCCOC(=O)C4[C@H]2C(=O)N(CCCCCCO)[C@@H]3C1=O (stereo not given in full),0.0905,-2.98,0.952,1.35,0.229,0.212,-0.501 (inactive),-0.0402,-0.516,-0.523 (inactive),0.0735,-0.437 (inactive),-0.176 (inactive),0.713 (inactive),-0.456 (inactive),0.735 (inactive),-0.0435 (inactive),0.43 (inactive),0.382,0.189
CC(C)(C)N1CC=CC23O[C@@H]4/C=C\CCCOC(=O)C4[C@H]2C(=O)N(CCCO)[C@@H]3C1=O (stereo not given in full),-0.377,1.1,0.0723,-0.112,-0.0698,-0.794,0.822 (inactive),0.233,0.229,0.114 (inactive),0.0873,0.111 (inactive),0.0928 (inactive),-2.08 (inactive),-0.236 (inactive),-1.06 (inactive),0.0362 (inactive),-0.205 (inactive),-0.0182,-0.0626
CC(C)C(=C=CC[C@H](O)c1ccccc1OCCO)C[C@H](O)COCc1ccccc1,0.827,-0.0066,0.245,-2.9,-1.15,-0.0954,-0.307 (inactive),-0.823,-0.662,-0.0334 (inactive),-0.0813,-1.07 (inactive),-0.271 (inactive),-2.12 (inactive),0.731 (inactive),-0.154 (inactive),-0.145 (inactive),-0.306 (inactive),-0.921,0.17
O=C(NCCN1CCOCC1)[C@@H]1c2ccccc2C(=O)N(Cc2ccc(OC(F)(F)F)cc2)[C@H]1c1ccc(CO)cc1,3.01,1.04,0.113,0.0559,-0.231,2.31,0.229 (inactive),1.04,0.745,0.614 (inactive),-0.129,-0.559 (inactive),0.0245 (inactive),-0.0449 (inactive),0.925 (inactive),-0.449 (inactive),0.248 (inactive),-0.322 (inactive),0.546,0.0151
COC(=O)[C@@]1(Cc2ccccc2)[C@H]2c3cc(C(=O)N4CCCC4)n(Cc4ccc(OC)c(OC)c4)c3C[C@H]2CN1C(=O)c1ccccc1,0.126,0.106,-0.257,-0.571,-1.05,3.84,1.09 (inactive),-0.73,-0.52,0.613 (inactive),0.181,1.58 (inactive),-0.466 (inactive),0.263 (inactive),0.0944 (inactive),1.72 (inactive),-0.372 (inactive),0.352 (inactive),-0.172,0.0589
COc1cc(C(O)C2C=CC3C(=O)N(c4ccccc4)C(=O)C3N2Nc2ccccc2)cc(OC)c1OC (stereo not given),-0.591,-1.66,-0.342,0.294,-0.0482,-2.43,-1.22 (inactive),-0.953,-0.116,-0.427 (inactive),-0.945,-7.58 (inactive),-0.191 (inactive),0.484 (inactive),1.11 (inactive),0.499 (inactive),-0.393 (inactive),-0.433 (inactive),-0.977,0.0845
[N-]=[N+]=Nc1ccccc1C[C@@]1(C(=O)NCc2ccccc2)N=C(c2ccc(OCCCO)cc2)O[C@@H]1c1ccccc1N=[N+]=[N-],-1.58,1.31,-0.83,-3,-4.36,0.728,-0.182 (inactive),-1.23,-0.936,-0.996 (inactive),-0.664,-0.353 (inactive),-2.18 (inactive),0.366 (inactive),0.689 (inactive),0.105 (inactive),0.969 (inactive),-0.289 (inactive),-2.89,-0.113
CN1C(=O)C2C(C1=O)C1C=C(CCCO)C2C(C2CC2)N1Cc1cccc(OC(F)(F)F)c1 (stereo not given),-0.379,0.116,-0.814,-0.517,-0.781,0.217,-0.423 (inactive),-0.00892,0.389,-0.0655 (inactive),-0.584,-1.13 (inactive),-0.551 (inactive),-1.75 (inactive),0.559 (inactive),0.132 (inactive),0.492 (inactive),-0.377 (inactive),-0.615,0.0105
O=C(NCC(O)CO)C1N=C(c2ccc(OCCCO)cc2)N(c2ccccc2)O1 (stereo not given),-0.508,-0.293,0.285,1.22,-1.53,0.499,-0.761 (inactive),-0.877,0.571,-0.0914 (inactive),-0.664,-0.732 (inactive),-0.783 (inactive),-0.568 (inactive),-1.41 (inactive),-0.406 (inactive),0.015 (inactive),-0.003 (inactive),-1,-0.142
C=CCC(OC(C)=O)[C@@H]1[C@@H](N(Cc2cc3ccccc3o2)C(=O)c2cccc3ccccc23)c2cc(OCCCO)ccc2N1C(=O)c1ccc2ccccc2n1 (stereo not given in full),0.375,0.756,0.601,-1.14,-2.01,2.42,-0.961 (inactive),-0.211,-0.245,-0.985 (inactive),-1.01,-0.711 (inactive),-0.367 (inactive),0.364 (inactive),0.256 (inactive),0.202 (inactive),0.935 (inactive),0.207 (inactive),-0.544,-0.393
CC(C)C[C@@H]1NC(=O)[C@@H]2C[C@H](C(=O)NCCCCCCNC(=O)CS)[C@H](c3cccc(OCCO)c3)N2C1=O,0.028,-0.0252,0.134,-0.505,-0.587,-0.946,-0.185 (inactive),-0.217,-0.165,0.457 (inactive),-0.889,1.05 (inactive),-1.1 (inactive),0.283 (inactive),0.863 (inactive),1.11 (inactive),-0.379 (inactive),-0.881 (inactive),-0.458,-0.122
